From PubChem BioAssay (NCATS)
Values without a mark were called inactive. Inconclusive results are not listed. Activity calls are given as the source filed them. Unless noted, calls come from the whole dose curve; as a rule, active = well fitted curve in either direction with a large enough effect (not every such curve was filed as active); inconclusive = small, poorly fitted or top-dose-only effect, or another doubt; inactive = flat fitted curve, though single readings scatter.

Legend:
[1] = target: Lysosomal acid glucosylceramidase (Homo sapiens) (UniProt P04062); assay: Glucocerebrosidase-p2 (AID 348; in the data active = potency below about 10 µM; note: potency is the fitted concentration of half-maximal effect); conditions: purified GBA, blue fluorogenic substrate, 40 min
Procedure, shortened: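 Normal human glucocerebrosidase (0.2 nM) with blue fluorogenic substrate (80 uM final) in citrate/phosphate pH 5.9 with 10mM sodium taurocholate, 0.01% tween-20; 40 min RT, NaOH/glycine stop; fluorescence Ex 365/Em 440; AC50 from a titration from 0.6 nM upwards.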

[2] = AP1 Signaling Pathway (AID 357); conditions: ME-180 AP-1-bla reporter, EGF-induced, beta-lactamase ratio, 5 h; at 7.69 µM (top of the series) unless noted;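 note: ME-180 reporter cells stimulated with EGF at its EC50 level; % is set by controls: 0 for no effect and ±100 for the full control effect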
Procedure, shortened: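 Beta-lactamase reporter under AP-1 response element, ME-180 background. Stimulus: EC50 EGF. Compound exposure 5 h, 37 °C. Detection: CCF4, 2.5 h RT, 460/530 nm. Values: AC50 from titration.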

[3] = target: Cytochrome P450 1A2 (Homo sapiens) (UniProt P05177); assay: p450-cyp1a2 (AID 410; calls by dose curve; note: potency is the fitted concentration of half-maximal effect;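 for activity change, negative = inhibition: -100% = full effect of reference inhibitor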); conditions: recombinant CYP1A2, luciferin-ME demethylation, luminescence; series mostly up to 11.4 µM
Procedure, shortened: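 Read-out is luminescence from luciferin produced by CYP1A2 demethylation of Luciferin-ME (100uM, at Km). Detection reagent stopped the 60 min NADPH-dependent reaction; signals were normalized to 57 uM furafylline.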

[4] = NFAT Signaling Pathway (AID 444); conditions: Jurkat NFAT-bla M1, carbachol, beta-lactamase ratio, 5 h; at 7.69 µM (top of the series) unless noted;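 note: carbachol stimulus at about its EC50 of 1 µM final; % is set by controls: 0 for no effect and ±100 for the full control effect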
Procedure, shortened: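 Read-out: CCF4 FRET ratio (460 nm/530 nm) after 1 h RT dye loading, used for %activity and AC50 from titration series. Cells: Jurkat NFAT-β-lactamase/M1 line, treated with compound plus 1 uM carbachol for 5 h, 37 °C.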

[5] = Stat Signaling Pathway (AID 446); conditions: ME-180 (cervical carcinoma) SIE beta-lactamase reporter, IL-6 stimulated, 5 h; at 7.69 µM (top of the series) unless noted;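 note: ME-180 cervical cancer cells given 40 pM IL-6 alongside compound; SIE-controlled beta-lactamase reporter measured as 460/530 nm FRET emission ratio; % is set by controls: 0 for no effect and ±100 for the full control effect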
Procedure, shortened: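 FRET read-out (405 nm excitation, 460/530 nm emission) of a beta-lactamase reporter under a STAT-inducible element in ME-180 cervical carcinoma cells. Cells with compound receive 40 pM IL-6 for 5 h. Values are normalised to AC90 stimulation and AC90 JAK-inhibitor controls.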

[6] = target: Glucocorticoid receptor (Homo sapiens) (UniProt P04150); assay: GR-GFP Redistribution (AID 450;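 active = compounds whose dose series gives a full or clear partial fitted curve of increased nuclear translocation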; note: potency is the fitted concentration of half-maximal effect); conditions: U2OS GR-GFP nuclear translocation, laser cytometry, 2 h
[7] = target: Glucocorticoid receptor (Homo sapiens) (UniProt P04150); assay: GR-EFC Redistribution (AID 451; calls by dose curve; note: potency is the fitted concentration of half-maximal effect); conditions: CHO-K1 GR-EFC translocation, beta-gal luminescence, 2 h
Procedure, shortened: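 Translocation of GR-ED fusion to nuclear EA restores b-gal, read by luminescence after 1 h room-temperature detection. Engineered CHO-K1 biosensor cells, 1,000/well, exposed 2 h at 37 C to titrations up to 46 uM final.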

[8] = target: Mitogen-activated protein kinase 10 (Mus musculus) (UniProt Q61831); assay: JNK3 AlphaScreen Assay (AID 530); conditions: JNK3 lysate, c-Jun phosphorylation; series mostly up to 11.4 µM;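 note: kinase came from lysate of stimulated human HepG2 cells; signal reports phosphorylation of biotinylated GST-cJun 1-79 at Ser73 with 10 µM ATP; % is set by controls: 0 for no effect and ±100 for the full control effect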
Procedure, shortened: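 Kinase buffer: 20 mM Tris-HCl pH 7.6, 10 mM MgCl2, 1 mM DTT, 0.1 mM Na3VO4, 0.01% Tween-20; ATP 10 uM. Substrate biotin-GST-cJun(1-79), enzyme from activated HepG2 lysates. Detection by Ser73 phospho-antibody AlphaScreen.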

[9] = target: 3',5'-cyclic-AMP phosphodiesterase 4B (Homo sapiens) (UniProt Q07343); assay: qHTS Assay for Inhibitors of PDE-IV (AID 607; active = well fitted activation curve with a large enough effect in the main read-out, with a control signal flat, not every such curve was filed as active; note: % of control where 0% means no effect); conditions: HEK293 ACTOne CNG channel cells, membrane potential fluorescence; series mostly up to 22.9 µM
Procedure, shortened: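 Cell-based read-out of cAMP via a modified cyclic nucleotide-gated channel and membrane potential dye (535/590 nm) in HEK293 cells expressing PDE4 endogenously. Compounds tested up to 22.9 uM final; 100 uM RO 20-1724 reference.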

[10] = target: Cytochrome P450 2C9 (Homo sapiens) (UniProt P11712); assay: qHTS Assay for Inhibitors and Substrates of Cytochrome P450 2C9 (AID 883; active = well fitted inhibition curve with a large enough effect; note: % is set by controls: 0 for no effect and ±100 for the full control effect; nearly all actives have a fitted effect of over 60% in size); conditions: recombinant CYP2C9, luciferin-H luminescence, 60 min; series mostly up to 11.4 µM
Procedure, shortened: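 Inhibition of CYP2C9 is scored as loss of luminescence, with 57uM sulphaphenazole defining 100% inhibition. Substrate Luciferin-H is used at 100uM, equal to its KM; enzyme at 10nM in 25mM KPO4, 60 min at 37C with NADPH regeneration.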

Chain of Lysosomal acid glucosylceramidase (Homo sapiens) (P04062 whole entry, looked up): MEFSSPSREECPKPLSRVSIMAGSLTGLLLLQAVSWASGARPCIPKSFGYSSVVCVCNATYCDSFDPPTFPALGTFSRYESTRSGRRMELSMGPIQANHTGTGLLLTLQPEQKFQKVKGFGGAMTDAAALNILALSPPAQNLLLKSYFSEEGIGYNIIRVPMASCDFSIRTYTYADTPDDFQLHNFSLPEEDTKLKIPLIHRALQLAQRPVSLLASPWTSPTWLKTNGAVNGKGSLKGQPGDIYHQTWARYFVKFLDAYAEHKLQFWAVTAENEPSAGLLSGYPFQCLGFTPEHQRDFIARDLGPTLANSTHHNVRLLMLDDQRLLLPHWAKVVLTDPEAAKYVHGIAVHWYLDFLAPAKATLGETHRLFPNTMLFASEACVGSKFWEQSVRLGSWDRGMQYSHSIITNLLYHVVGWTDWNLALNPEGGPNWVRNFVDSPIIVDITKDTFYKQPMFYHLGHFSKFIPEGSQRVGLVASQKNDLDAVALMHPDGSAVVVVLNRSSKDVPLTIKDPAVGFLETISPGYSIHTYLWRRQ
Chain of Glucocorticoid receptor (Homo sapiens) (P04150 whole entry, looked up, the tested form may be a part): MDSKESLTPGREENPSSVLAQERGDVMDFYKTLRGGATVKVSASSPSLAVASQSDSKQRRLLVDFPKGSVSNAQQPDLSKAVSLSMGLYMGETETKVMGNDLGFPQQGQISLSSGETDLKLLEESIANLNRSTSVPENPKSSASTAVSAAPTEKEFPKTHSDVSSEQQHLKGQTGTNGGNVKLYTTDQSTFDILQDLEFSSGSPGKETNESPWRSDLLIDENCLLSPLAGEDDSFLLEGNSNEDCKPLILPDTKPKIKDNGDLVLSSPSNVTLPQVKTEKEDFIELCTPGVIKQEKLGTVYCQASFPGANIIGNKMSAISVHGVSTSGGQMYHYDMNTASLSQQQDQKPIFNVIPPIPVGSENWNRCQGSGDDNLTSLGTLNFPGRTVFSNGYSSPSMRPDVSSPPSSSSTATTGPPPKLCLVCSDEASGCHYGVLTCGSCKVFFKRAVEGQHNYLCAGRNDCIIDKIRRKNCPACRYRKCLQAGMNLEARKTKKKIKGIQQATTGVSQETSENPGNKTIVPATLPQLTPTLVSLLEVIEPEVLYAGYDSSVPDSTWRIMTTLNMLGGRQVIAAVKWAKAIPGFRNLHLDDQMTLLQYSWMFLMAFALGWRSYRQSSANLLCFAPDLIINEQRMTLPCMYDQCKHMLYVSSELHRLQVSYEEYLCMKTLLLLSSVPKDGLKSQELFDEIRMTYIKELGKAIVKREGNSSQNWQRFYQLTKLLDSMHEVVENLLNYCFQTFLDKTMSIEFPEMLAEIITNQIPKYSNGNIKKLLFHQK
Chain of Cytochrome P450 1A2 (Homo sapiens) (P05177 whole entry, looked up): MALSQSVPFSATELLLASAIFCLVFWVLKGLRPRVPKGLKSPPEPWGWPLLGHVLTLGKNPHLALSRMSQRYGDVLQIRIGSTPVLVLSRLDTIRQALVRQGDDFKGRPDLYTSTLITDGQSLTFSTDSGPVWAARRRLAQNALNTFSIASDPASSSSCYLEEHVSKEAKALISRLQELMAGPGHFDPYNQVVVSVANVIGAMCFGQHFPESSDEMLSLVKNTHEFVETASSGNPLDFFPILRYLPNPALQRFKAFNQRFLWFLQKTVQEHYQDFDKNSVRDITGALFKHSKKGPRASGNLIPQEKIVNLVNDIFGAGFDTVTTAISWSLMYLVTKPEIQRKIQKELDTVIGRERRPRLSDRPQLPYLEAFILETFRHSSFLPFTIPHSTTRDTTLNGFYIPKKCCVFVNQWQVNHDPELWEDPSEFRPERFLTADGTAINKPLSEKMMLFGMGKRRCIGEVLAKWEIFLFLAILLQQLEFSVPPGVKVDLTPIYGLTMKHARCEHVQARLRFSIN
Chain of 3',5'-cyclic-AMP phosphodiesterase 4B (Homo sapiens) (Q07343 whole entry, looked up): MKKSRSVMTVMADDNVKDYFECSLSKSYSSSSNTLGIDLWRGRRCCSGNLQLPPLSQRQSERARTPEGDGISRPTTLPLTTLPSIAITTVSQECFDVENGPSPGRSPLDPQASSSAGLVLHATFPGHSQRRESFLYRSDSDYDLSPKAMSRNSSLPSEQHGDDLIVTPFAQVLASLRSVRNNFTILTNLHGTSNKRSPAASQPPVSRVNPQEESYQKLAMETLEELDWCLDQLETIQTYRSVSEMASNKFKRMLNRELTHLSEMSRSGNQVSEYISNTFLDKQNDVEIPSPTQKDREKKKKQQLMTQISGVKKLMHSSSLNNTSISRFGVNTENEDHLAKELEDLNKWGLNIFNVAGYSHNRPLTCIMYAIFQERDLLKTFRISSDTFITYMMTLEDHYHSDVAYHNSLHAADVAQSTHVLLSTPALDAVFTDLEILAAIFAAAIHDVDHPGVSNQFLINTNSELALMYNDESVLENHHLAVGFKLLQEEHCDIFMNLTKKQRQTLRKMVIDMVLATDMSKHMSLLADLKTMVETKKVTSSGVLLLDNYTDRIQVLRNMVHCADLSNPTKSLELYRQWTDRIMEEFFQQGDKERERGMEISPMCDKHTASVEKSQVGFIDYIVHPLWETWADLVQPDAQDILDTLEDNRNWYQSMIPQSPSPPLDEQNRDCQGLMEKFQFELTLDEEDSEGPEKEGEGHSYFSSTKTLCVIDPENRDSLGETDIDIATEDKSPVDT
Chain of Cytochrome P450 2C9 (Homo sapiens) (P11712 whole entry, looked up): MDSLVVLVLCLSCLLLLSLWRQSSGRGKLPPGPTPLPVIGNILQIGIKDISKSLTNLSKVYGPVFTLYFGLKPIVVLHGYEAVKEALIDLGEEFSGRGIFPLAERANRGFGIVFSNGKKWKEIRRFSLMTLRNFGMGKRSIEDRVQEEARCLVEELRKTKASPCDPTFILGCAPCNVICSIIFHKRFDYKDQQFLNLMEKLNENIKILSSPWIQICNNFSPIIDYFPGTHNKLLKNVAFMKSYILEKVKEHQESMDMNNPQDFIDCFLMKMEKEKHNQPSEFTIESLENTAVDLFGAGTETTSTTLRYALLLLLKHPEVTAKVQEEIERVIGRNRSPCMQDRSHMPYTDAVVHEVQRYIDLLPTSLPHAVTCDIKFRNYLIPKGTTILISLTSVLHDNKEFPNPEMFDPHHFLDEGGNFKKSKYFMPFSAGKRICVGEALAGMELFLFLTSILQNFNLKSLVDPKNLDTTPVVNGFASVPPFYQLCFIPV

Compound | Potency [1] | activity change, negative = inhibition [2] | Potency [3] | activity change, negative = inhibition [4] | activity, negative = inhibition [5] | Potency [6] | Potency [7] | Potency [8] | Potency [9] | activity change, negative = inhibition [3] | Potency [10]
N#CCCn1c(=O)c(-c2cccc(C#N)c2)nc2cnc(Oc3ccccc3)nc21 | > 11.4 µM | -17.5% | 20 µM (active) | -7.09% | -3.8% | > 9.22 µM | > 46 µM | inactive | inactive |  | 
O=C(O)c1cc(=O)[nH]c(SCc2ccccc2)n1 | > 11.4 µM | 12.1% | inactive | -27.5% | 0.79% | > 46 µM | > 9.22 µM | inactive | inactive |  | 
NC(Cc1ccccc1)=NCC(=O)O | > 11.4 µM | 2% | inactive | -0.213% | -4.46% | > 46 µM | > 9.22 µM | inactive | inactive |  | 
CN(C)CCCNc1ncnc2nc[nH]c12 | > 11.4 µM | -0.851% | inactive | -10.5% | 3.41% | > 46 µM | > 9.22 µM | inactive | inactive |  | 
Oc1ccccc1CNCc1ccccc1O | > 11.4 µM | -4.9% | inactive | -12.2% | -8.46% | > 46 µM | > 9.22 µM | inactive | inactive |  | 
COc1ccc(C[N+](C)(C)N)cc1OC | > 11.4 µM | 0.59% | inactive | -4.71% | 7.15% | > 46 µM | > 9.22 µM | inactive | inactive |  | 
CN1CCCC[C@@H]1CCN1CCCCC1 | > 11.4 µM | 4.46% | 0.01 µM (active) | -9.35% | 3.65% | > 46 µM | > 9.22 µM | inactive | inactive |  | 
N[C@@H](Cc1nn[nH]n1)C(=O)O | > 11.4 µM | -0.568% | inactive | -5.25% | 10.9% | > 46 µM | > 9.22 µM | inactive | inactive |  | 
CC1=NN(c2ccccc2)C(=O)[C@@H]1N=Nc1ccc(S(N)(=O)=O)cc1 | > 11.4 µM | 6.08% | 1.26 µM (active) | 9.48% | -4.22% | > 46 µM | > 9.22 µM | inactive | inactive |  | 
COc1ccc(-c2nc(N)c3ncn([C@H]4O[C@@H](CO)[C@@H](O)[C@@H]4O)c3n2)cc1 | > 11.4 µM | -12.4% |  | 0.656% | 3.98% | > 46 µM | > 9.22 µM | inactive | inactive | -13% [at 2.29 µM] | 
C/C(=N/O)[C@@H]1C[C@H](CC(=O)O)C1(C)C | > 11.4 µM | 10.6% | inactive | 9.94% | 18.2% | > 46 µM | > 9.22 µM | inactive | inactive |  | 
N#CC1(Nc2ccc(-c3ccc(NC4(C#N)CCCC4)cc3)cc2)CCCC1 | > 11.4 µM | -7.74% | 3.16 µM (active) | 14.8% | 19% | > 46 µM | > 9.22 µM | inactive | inactive |  | 
COc1cccc2c1C(=O)c1c(O)c3c(c(O)c1C2=O)C[C@@](O)(C(=O)CO)C[C@H]3O[C@H]1C[C@@H](N)[C@H](O)[C@@H](C)O1.[W] | > 11.4 µM | 0.391% | inactive | -27.2% | 14.9% | > 46 µM | > 9.22 µM | inactive | inactive |  | 
O=C(O)c1cscc1Cc1cccs1 | > 11.4 µM | -0.132% | inactive | -2.63% | 5.79% | > 46 µM | > 9.22 µM | inactive | inactive |  | inactive
Nc1nc2c(C(=O)NCc3cccs3)nnn2c2cccc(Cl)c12 | > 11.4 µM | 2.54% | 1 µM (active) | -1.34% | -2.31% | > 46 µM | > 9.22 µM | inactive | inactive |  | 
